Sampled rows, rich in hits. Any-hit rate of the full collection: about 1.2%.
hERG WT inh – KCNH2 (human, wildtype) channel inhibition; Q12809; U2OS, BacMam KCNH2, thallium flux FluxOr; active compounds read low; activity change, % at 1.84 µM; actives 0.37% (n = 340,000); AID 720551;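 active = maximum activity change below -70%; inconclusive = maximum activity change between -70% and -50%; inactive = maximum activity change above -50%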
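U2OS cells transduced with wild-type KCNH2 virus are loaded with FluxOr dye for 45 min, and thallium flux is measured in kinetic reads before and after stimulation buffer. Rate constants are normalized to DMSO controls.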
GCN5L2 inh – inhibitors of human GCN5L2 histone acetyltransferase. actives 0.21% (n = 390,000). AID 504327. Q92830. GCN5L2 HAT assay, ThioGlo1 CoA-SH fluorescence. Potency, µM (highest dose often 58.9 µM), inactives show at the highest dose activity change, negative = inhibition, usual class: inhibitors; also: potency is read from the fitted curve at half-maximal effect
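ThioGlo1-coupled HAT assay: 20nM GCN5L2, 70uM acetyl-CoA, 75uM H3(1-25) peptide, pH 7.5. Fluorescence read at 340/540nm at start and after 20 min at room temperature.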
KCNH2 3.1 inh – blocks the human KCNH2 3.1 channel isoform; U2OS KCNH2 3.1, thallium flux FluxOr; active compounds read low; actives 0.95% (n = 340,000); activity change, % (tested at about 1.8 µM);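 active = maximum activity change below -70%; inconclusive = maximum activity change from -70% to -50%; inactive = maximum activity change above -50%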;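 also: thallium influx rate constant from kinetic fluorescence after stimulation buffer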
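Thallium flux via FluxOr fluorescence (Red40 quencher, 45 min loading) in U2OS cells virally expressing the KCNH2 3.1 isoform (1.77 x 10^8 /mL virus, overnight at 37 C). Rate constants from 2-min kinetic reads post-stimulation, normalised to positive and negative controls.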
Pin1 inh – blocks the human prolyl isomerase Pin1; Pin1 FP peptide displacement, HiFluor488, 10 min; actives 0.009% (n = 390,000); Potency, µM (top dose mostly 115 µM), for inactives: at the highest dose activity, negative = inhibition, most hits filed as inhibitors; Q13526; AID 504891; active = well fitted inhibition curve with a large enough effect in the polarisation, with a control signal flat, not every such curve was filed as active; inconclusive = small, poorly fitted or top-dose-only effect, or effect the other way, or a change in a side signal; inactive = no such curve, though single readings can be large or run the other way; the % refers to the polarisation; also: potency is read from the fitted curve at half-maximal effect
Tb PGK inh – inhibitors of T. brucei phosphoglycerate kinase | P07378 | PGK/GAPDH coupled, Kinase-Glo luminescence, 60 min | Potency, µM (titrated, usually from 57.5 µM), for the others: at the top dose activity change, negative = inhibition, hits mostly inhibitors | actives 0.043% (n = 380,000) | AID 602233; also: potency is read from the fitted curve at half-maximal effect; nearly all actives have a fitted effect of over 60% in size
Target sequence (P07378 whole entry, looked up): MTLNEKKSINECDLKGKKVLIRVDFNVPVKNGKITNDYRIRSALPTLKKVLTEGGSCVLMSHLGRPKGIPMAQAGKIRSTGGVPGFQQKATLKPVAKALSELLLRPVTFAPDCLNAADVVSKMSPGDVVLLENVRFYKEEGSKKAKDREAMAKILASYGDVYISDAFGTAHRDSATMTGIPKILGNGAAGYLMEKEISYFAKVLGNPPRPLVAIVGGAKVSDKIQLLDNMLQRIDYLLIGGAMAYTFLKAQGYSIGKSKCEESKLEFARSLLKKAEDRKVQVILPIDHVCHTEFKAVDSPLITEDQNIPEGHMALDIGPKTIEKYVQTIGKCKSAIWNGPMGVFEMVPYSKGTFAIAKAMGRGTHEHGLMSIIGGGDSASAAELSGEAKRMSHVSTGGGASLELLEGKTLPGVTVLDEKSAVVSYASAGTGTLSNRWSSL
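Luminescent ATP detection (Kinase-Glo Plus) follows a 60-minute room-temperature incubation, with wells lacking PGK as controls. Buffer: 100 mM TEA (pH 7.6), 5 mM MgCl2, 0.01% Tween-20. Coupling enzyme GAPDH (100 nM final) supplies unstable 1,3-BPG in-well.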
RGS4 inh – inhibitors of human regulator of G protein signaling 4. actives 0.039% (n = 390,000). Potency, µM (doses to about 114 µM), inactives show at the top dose activity change, negative = inhibition, usual class: inhibitors. P49798. Transcreener GDP fluorescence polarization, RGS4-accelerated GTP hydrolysis; also: potency is read from the fitted curve at half-maximal effect; nearly all actives have a fitted effect of over 75% in size
Target sequence (P49798 whole entry, looked up): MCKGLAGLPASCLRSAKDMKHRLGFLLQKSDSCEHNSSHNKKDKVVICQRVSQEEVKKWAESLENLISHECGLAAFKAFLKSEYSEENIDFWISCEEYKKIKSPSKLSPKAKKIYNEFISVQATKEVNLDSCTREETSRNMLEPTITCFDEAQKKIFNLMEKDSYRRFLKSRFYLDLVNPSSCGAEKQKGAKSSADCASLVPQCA
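MLSMR compounds (23 nl, pin-transferred) preincubated 10 min at room temperature with a 500nM (2x) first reagent, then RGS4 at 900nM (2x) plus Transcreener GDP mix added; fluorescence polarization (620/688 nm) read before and after 90 min at 30 °C.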
* marks the source's active call; other numbers are inactive results; i = inactive; ? = inconclusive; . = no result shown; ! = not confirmed by another sample; [ ] = dose if it differs, or a comment. Unless noted, calls follow the shape of the dose curve; as a rule, active = well fitted curve in the direction sought with a large enough effect; inconclusive = small, poorly fitted or top-dose-only effect, or another doubt; inactive = no such curve, though single readings can be large; an effect the other way counts as inactive or inconclusive. % is scaled to controls: 0 for no effect and ±100 for the full control effect.

SMILES	hERG WT inh	GCN5L2 inh	KCNH2 3.1 inh	Pin1 inh	Tb PGK inh	RGS4 inh
O=C1c2ccccc2CCC1CNCCc1ccc(O)cc1 (configuration not stated)	.	3%	.	.	.	?
C=CCN(c1ccccc1)S(=O)(=O)c1cccc(C(=O)Nc2cc(C)ccn2)c1	28	-5%	-3	2%	-3%	-29%
CCc1cccc2c(C(=O)CCl)c[nH]c12	-2	4%	.	0%	-4%	-6%
O=[N+]([O-])c1ccc(NC(c2ccccc2)c2ccc3cccnc3c2O)cc1 (configuration not stated)	-12	.	-71*	?	4%	2%
Cc1ccnc(NC(=O)c2cc([N+](=O)[O-])cc([N+](=O)[O-])c2)c1	-3	-10%	-89*	4%	2%	16%
O=C(NCc1cccnc1)c1nn(-c2ccc(F)cc2)nc1CO	.	-4%	.	3%	-7%	8%
O=[N+]([O-])c1cccc(-c2ccc(C(=S)N3CCN(c4ccc(F)cc4)CC3)o2)c1	-1	-10%	-8	1%	-3%	-24%
COc1ccccc1Oc1nnnn1-c1ccc(C(N)=O)cc1	-22	-6%	-85*	-7%	-6%	-24%
Cc1cc(C)c(S(=O)(=O)Nc2ccc(-c3ccc(N4CCCCC4)nn3)cc2)c(C)c1	.	-12%	.	25%	-2%	-41%
COc1ccc(N2CCN(CCNC(=O)Nc3ccc(C)c(Cl)c3)CC2)cc1	.	-15%	-90*	0%	-7%	10%
c1ccc(Cc2noc(CN3CCN(C4CCc5ccccc5C4)CC3)n2)cc1 (configuration not stated)	34	-4%	-127*	-9%	14%	-1%
O=C(NN=C1CCCCCC1)c1cc(-c2ccccc2)nc2ccccc12	-3	-4%	1	8%	0%	-75%[11.4 µM]
CC1(C)C(/C=C/C=C/C=C/C=C2\N(CCCCS(=O)(=O)O)c3ccc4ccccc4c3C2(C)C)=[N+](CCCCS(=O)(=O)[O-])c2ccc3ccccc3c21	-2	10µM*	22	?	?	?
CCOc1ccc(N2C(=O)CC(N3CCN(c4ccc([N+](=O)[O-])cc4)CC3)C2=O)cc1 (configuration not stated)	-10	0%	-91*	-2%	-6%	-14%
CCCc1ccc(OCC(O)CN2CCN(c3ccccn3)CC2)cc1 (configuration not stated)	1	-2%	-77*	-6%	1%	26%
COc1ccc(CCNC(=O)c2ccc(=O)[nH]c2)cc1	0	-7%	-71*	-8%	-7%	7%
S=C1NC(c2ccccc2)N2C(=S)NC(c3ccccc3)N12 (configuration not stated)	-2	28µM*	5	-12%	8%	?
Cc1ccc(OCC(=O)OCc2cc(=O)n3c(C)csc3n2)cc1	.	7%	.	2%	10%	1%
CCc1ccc2occ(CC(=O)Nc3sc4c(c3C(=O)OC)CCC4)c2c1	.	2%	.	?	-5%	-20%
C=Cc1c(C)c2cc3[nH]c(cc4nc(cc5nc(cc1[nH]2)C(C)=C5CCC(=O)O)C(CCC(=O)O)=C4C)c(C)c3C=C	3	-14%	16	32µM*	10µM*	9.5µM*!
CCCC(C)C(=O)Nc1ncc(S(=O)(=O)c2ccc([N+](=O)[O-])cc2)s1 (configuration not stated)	-102*	-7%	-106*	4%	-9%	-2%
O=C(Nc1cccc(F)c1)N1CC[C@@]2(CCCN(S(=O)(=O)c3ccccc3)C2)C1	.	3%	.	.	.	.
Cc1c(Cl)sn(-c2ccc(Cl)cc2)c1=O	2	10µM*	-16	1%	2%	-120%
CCOc1ccc(CCNC(=O)C2CCN(C(=O)c3cc4sccc4n3CC)CC2)cc1OCC	.	-3%	.	-1%	-7%	-6%
O=C(CC1SC(=Nc2ccc(OC(F)F)cc2)N(CCN2CCOCC2)C1=O)Nc1ccccc1 (configuration not stated)	-20	-21%	-41	0%	i	-15%
SMILES	hERG WT inh	GCN5L2 inh	KCNH2 3.1 inh	Pin1 inh	Tb PGK inh	RGS4 inh
O=C(NCc1cccnc1)c1ccc(S(=O)(=O)N2CCOCC2)cc1	6	-6%	-11	-7%	.	9%
Cc1nn(-c2ccc(Cl)cc2)c(=O)c2ccccc12	.	-18%	-12	3%	i	2%[56.9 µM]
Cc1cccc(Nc2nc(N)nc(CN3CCN(c4ccccc4)CC3)n2)c1	20	-1%	?	1%	-1%	2%
COC(=O)c1c(NC(=O)CCCOc2ccccc2C)sc2c1CCC2	.	-11%	.	19%	-9%	-52%
Cc1ccc(NC(=O)Cn2c(=O)n(Cc3ccco3)c(=O)c3sc4ccccc4c32)cc1C	.	-11%	.	25%	i	-43%
COC(=O)C1Cc2c([nH]c3ccccc23)C2(CCN(Cc3ccccc3)CC2)N1 (configuration not stated)	-40	-9%	-81*	9%	3%	21%
Cc1ccc(C)c(CS(=O)(=O)c2cn(CC(=O)N(C(C)C)C(C)C)c3ccccc23)c1	.	-5%	.	-2%	-3%	-9%
O=C(NNC(=O)c1ccc2ccccc2c1O)NC1CCCCC1	-88*	-6%	-10	-3%	1%	-10%
O=C(NC1CCN(Cc2ccc(Cl)c(Cl)c2)CC1)c1ccccc1	42	-7%	-49	-2%	-3%	-17%
CCCN(CCC)Cc1c(C(=O)N/N=C/c2ccco2)nnn1-c1nonc1N	23	-6%	11	-7%	-1%	-4%
O=c1c2ccccc2n(Cc2cccc(F)c2)c(=O)n1Cc1ccccc1Cl	.	-10%	.	-2%	10%	-10%
O=S(=O)(c1ccccc1)N1CCN(c2nc(-c3cccs3)nc3ccccc23)CC1	.	-2%	.	?	.	1%
COc1ccc(C(C)=O)cc1COC(=O)C(CO)NS(=O)(=O)c1ccc(Br)cc1 (configuration not stated)	9	-3%	-79*	-4%	8%	17%
CCN(CC)S(=O)(=O)c1ccc2c(c1)N(CC(=O)Nc1ccc(F)cc1F)C(=O)C1CCCN21 (configuration not stated)	.	-8%	.	23%	-4%	6%
COc1ccc(C(CNC(=O)/C=C/c2c(Cl)nc3ccccn23)N(C)C)cc1 (configuration not stated)	-1	-8%	-87*	-3%	-6%	-9%
CCOC(=O)c1[nH]c2ccc(F)cc2c1NC(=O)CN1CCN(C/C=C/c2ccccc2)CC1	-90*	-4%	?	?	-3%	-7%
CCC[C@H]1C[C@H](C(=O)NC(C(C)Cl)C2O[C@@H](SC)C(OP(=O)(O)O)[C@@H](O)[C@@H]2O)N(C)C1 (some centres not stated)	.	-16%	.	.	.	.
C=CCOc1ccc(C2=NOC(C(=O)Nc3ccc4c(c3)OCCO4)C2)cc1OC (configuration not stated)	-189*	-20%	4	-4%	i	-16%

Bioassay records deposited in PubChem BioAssay by National Center for Advancing Translational Sciences (NCATS).
